Screens deposited in PubChem BioAssay by National Center for Advancing Translational Sciences (NCATS).
Pf growth 96h: Primary qHTS for delayed death inhibitors of the malarial parasite plastid, 96 hour incubation | AID 504834, 2011 | P. falciparum luciferase reporter growth, 96 h | actives 6.9% (n = 320,000) | Potency, µM (titrated, usually from 28.7 µM), for the others: at the top dose activity change, negative = inhibition, actives largely listed as inhibitors; also: potency is read from the fitted curve at half-maximal effect; % is scaled to controls: 0 for no effect and ±100 for the full control effect
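Readout is luminescence from an integrated firefly luciferase in P. falciparum. Red cells, 2% hematocrit and 0.05% parasitemia final, were cultured with compound through two parasite generations (96 hours) at 37 C, 5% CO2.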
Pf growth 48h: Primary qHTS for delayed death inhibitors of the malarial parasite plastid, 48 hour incubation. Potency, µM (top dose mostly 28.7 µM), without a hit: at the highest dose activity change, negative = inhibition, most hits filed as inhibitors. P. falciparum luciferase growth in erythrocytes, 48 h. actives 5.9% (n = 310,000); also: potency is read from the fitted curve at half-maximal effect; % is scaled to controls: 0 for no effect and ±100 for the full control effect
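First compound was added to culture medium, then infected red cells at 0.1% parasitemia and 2% hematocrit (final). After incubation at 37 C under 5% CO2, luciferase detection reagent was dispensed and light output recorded.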
Giardia FBPA inh: qHTS Assay for Inhibitors of Fructose-1,6-bisphosphate Aldolase from Giardia Lamblia. actives 0.71% (n = 290,000). A8B2U2. purified Giardia FBPA. Potency, µM (top dose mostly 59.6 µM), without a hit: at the top dose activity, negative = inhibition, hits mostly inhibitors. AID 2451, 2010; also: potency is read from the fitted curve at half-maximal effect; % is scaled to controls: 0 for no effect and ±100 for the full control effect; nearly all actives have a fitted effect of over 55% in size
Target sequence (A8B2U2 whole entry, looked up): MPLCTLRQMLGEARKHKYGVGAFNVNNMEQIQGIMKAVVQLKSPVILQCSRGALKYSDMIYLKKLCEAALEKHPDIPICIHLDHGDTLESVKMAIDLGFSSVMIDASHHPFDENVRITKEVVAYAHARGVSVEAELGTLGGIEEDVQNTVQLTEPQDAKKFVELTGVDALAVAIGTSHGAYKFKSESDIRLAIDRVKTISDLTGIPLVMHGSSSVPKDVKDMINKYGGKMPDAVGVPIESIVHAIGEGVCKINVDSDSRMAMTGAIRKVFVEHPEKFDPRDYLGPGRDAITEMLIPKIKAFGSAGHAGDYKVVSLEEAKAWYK
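40 nM FBPA preincubated 10 min at RT with compound (up to 57.5 uM final), then substrate plus GAPDH/TPI/NAD/arsenate coupling and diaphorase/resazurin added. Fluorescence read after 20 min at RT, 525/598 nm.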
NS1 function inh: qHTS Assay for Inhibitors of Influenza NS1 Protein Function; Potency, µM (top dose mostly 46.1 µM), for the others: at the highest dose activity, positive = more growth; actives 0.4% (n = 270,000); calls by dose curve; also: potency is read from the fitted curve at half-maximal effect; actives are rising curves; nearly all actives have a fitted effect of over 50% in size
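S. cerevisiae expressing influenza A NS1, grown in glucose, washed, then diluted 1:100 into pH 6.0 -URA galactose medium with 23 nl compound. Growth recovery read as OD600; NS1-free strain serves as control.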
CHX counter: Cycloheximide Counterscreen for Small Molecule Inhibitors of Shiga Toxin; cell reporter, cycloheximide protein synthesis inhibition counterscreen; max response, %; actives 12% (n = 300,000); AID 2314, 2010; in the data active = max response mostly above about 13%, no sharp cut-off; inactive = mostly below about 14%; also: read at 38.3 µM for the half of the compounds with a filed dose; 0% is about no effect
Shiga toxin inh: A qHTS for Small Molecule Inhibitors of Shiga Toxin; Vero cells, Shiga toxin protein synthesis inhibition reporter; inhibition, % at 38.7 µM; actives 9.2% (n = 290,000); AID 2315, 2010; in the data active = inhibition mostly above about 28%, no sharp cut-off; inactive = mostly below about 43%; also: 0% is about no effect
* = called active by the depositor; i = inactive; ? = inconclusive; . = no result shown; [ ] = dose if it differs, or a comment. Only some compounds are listed: those with a hit (about 21% of all), similar ones and a draw of the others. Unless noted, calls follow the shape of the dose curve; as a rule, active = well fitted curve in the direction sought with a large enough effect; inconclusive = small, poorly fitted or top-dose-only effect, or another doubt; inactive = no such curve, though single readings can be large; an effect the other way counts as inactive or inconclusive.

SMILES	Pf growth 96h	Pf growth 48h	Giardia FBPA inh	NS1 function inh	CHX counter	Shiga toxin inh
Cc1ccc(OCCn2ncc3ccccc3c2=O)c(C)c1	-23.4%	-22.4%	0.7%	-9.4%	14.8*	25.9
CCN1C(=O)/C(=C/N2CC(C)CC(C)C2)SC1=S (centres undefined)	-4.5%	58.5%	18.1%	6.1%	5.9	-5.6
Oc1c(CN2CCCC(C(F)(F)F)C2)cc(Cl)c2ccccc12 (centres undefined)	?	?	-15.6%	-3.7%	17.5	10.5
COc1ccc(C(=O)COC(=O)CCn2nnc(-c3cccc(O)c3OC)n2)cc1	11.7µM*	-6.8%	4.0%	-2.8%	-2.7	-5.0
NCCC[C@@H](CC(=O)N[C@@H]1CCNC[C@H]1C(=O)N[C@H](CC(=O)N[C@@H](CCC(=O)O)CC(=O)O)Cc1ccccc1)NC(=O)C[C@H](Cc1c[nH]c2ccccc12)NC(=O)[C@@H]1CNCC[C@H]1N	.	.	-23.2%	.	.	.
Cc1ccc(NC(=O)n2ncc3c(C)cccc32)cc1F	-14.4%	191.9%	-6.0%	0.6%	72.1*	105.9*
CCCCCCCCCCCC(CC1OC(=O)C1CCCCCC)OC(=O)C(CC(C)C)NC=O (centres undefined)	1.51µM*	1.07µM*	-11.8%	.	.	.
Cc1ccc(N2C(=O)CS(=O)(=O)CC2=O)cc1	41.8%	23.8%	2.4%	4.5%	-6.8	15.0
COCC(C)N1CC(O)=C(c2nc(-c3ccc(Cl)cc3)cs2)C1=N (centres undefined)	-30.0%	10.7%	1.1%	2.8%	-0.5	-18.5
CCc1noc(N)c1C(=O)Nc1ccc(Cl)cc1	5.2%	22.0%	-2.1%	-17.6%	-2.2	-4.6
COc1ccc(/C=N/NC(=O)c2cccc(Br)c2)cc1COc1ccccn1	23.6%	-11.5%	5.0%	-4.4%	14.1*	10.5
CCCCCCCCCCCCCCCC[n+]1ccc(/C=N/O)cc1	1.17µM*	2.33µM*	4.7%	-1.0%	-1.8	-10.0
CCOC(=O)[C@H]1[C@H]2COc3cc(OC)ccc3[C@@H]2N2C(=O)CN(Cc3ccc(C)cc3)C(=O)[C@@]12C	2.62µM*	10.4µM*	.	.	.	.
C=CCc1cc(Cl)ccc1OCCOCCNCCOC	?	-15.2%	-9.5%	-9.4%	-4.0	-15.1
COC(=O)c1ccc(NC(=O)c2ccccc2)o1	35.8%	48.4%	-3.1%	-1.1%	38.3*	80.6*
CCn1c(C)cc(/C=C2/NC(=O)N(Cc3ccccc3F)C2=O)c1C	9.28µM*	11.7µM*	-15.8%	12.3%	-2.8	-14.9
COc1ccc(CCNC(=O)CCNC(=O)c2ccccc2Cl)cc1	3.3%	-0.8%	0.4%	5.0%	-6.8	-9.6
CCN(Cc1cn2cccnc2n1)C1CCCCC1	27.6%	-3.0%	0.9%	.	-4.1	12.6
CC1=CC(C)(C)N=C(Nc2ccc(C)cc2)S1	10.4µM*	.	2.6%	-11.5%	50.4*	44.5
O=C(NCc1cccc(C(F)(F)F)c1)C1CC(c2ccccc2C(F)(F)F)=NO1 (centres undefined)	33.9%	33.0%	-2.7%	6.7%	-4.0	-2.0
Nc1nnc(-c2cccc([N+](=O)[O-])c2)s1	?	1.5%	1.7%	-3.8%	8.2	-8.7
COc1cc(/C=N/NS(=O)(=O)c2ccc(C)cc2)ccc1OCc1ccc(C(=O)O)cc1	-6.1%	i	15.4%	.	42.2*	145.6*
COc1ccc(S(=O)(=O)N2CCC3(CC2)CC(=O)c2ccccc2O3)cc1C	52.8%	7.4%	.	.	.	.
CCOC(=O)c1[nH]c2ccc(OCC)cc2c1NC(=O)CN1CCN(c2ccccn2)CC1	4.65µM*	7.38µM*	7.9%	-63.7%	-1.6	-21.1
CCOC(=O)C1CCCN(C(=O)/C(=C/c2ccco2)NC(=O)c2ccccc2)C1 (centres undefined)	-15.4%	?	0.6%	14.6%	-5.5	30.1
SMILES	Pf growth 96h	Pf growth 48h	Giardia FBPA inh	NS1 function inh	CHX counter	Shiga toxin inh
Cc1nc2ccccc2c(C)c1CC(=O)N(CC(C)C)c1c(N)n(Cc2ccccc2)c(=O)[nH]c1=O	11.7µM*	?	.	.	.	.
COc1ccc2c(c1)C1=NN(/C(C)=C\C(C)=O)C(c3ccccc3)C1CC2 (centres undefined)	1.2%	13.1µM*	?	-16.2%	26.3*	71.1*
Cn1c(-c2ccc(Cl)nc2)nc2ccccc21	64.9%	20.0%	-7.6%	-3.5%	14.6*	58.1*
N#CC1=C(N)C2=C(N3CCCCC3)CCCC2C1(C#N)C#N (centres undefined)	11.7µM*	4.7%	?	-1.6%	0.4	20.7
CC(=O)c1cc(F)ccc1OCC(=O)N1CCN(c2ccc(F)cc2)CC1	-24.6%	4.15µM*	5.8%	-2.0%	-3.3	-5.2
O=[N+]([O-])c1ccc(C2CN=C(Nc3ccccc3)S2)cc1 (centres undefined)	0.0%	58.7%	1.9%	.	56.6*	77.3*
O=Cc1ccccc1C=O	-20.2%	-9.3%	.	.	.	.
Cc1cc(C)cc(NC(=O)CSc2ccc(-c3ccccn3)nn2)c1	?	?	.	-7.3%	9.9	-4.1
O=C(OCC(=O)N1CCN(C(=O)c2ccco2)CC1)c1ccccc1	17.9%	28.1%	-0.4%	.	29.0*	78.4*
O=C(CCN1C(=O)c2ccccc2S1(=O)=O)N1CCN(c2ccccc2F)CC1	19.5%	-24.5%	.	.	.	.
CS(=O)(=O)c1ccc2nc(NC(=O)Nc3ccccc3F)sc2c1	-9.2%	222.7%	6.2%	4.8%	61.0*	72.9*
COC(=O)NNC(=O)c1ccc(Cl)cc1Cl	-11.3%	17.3%	2.1%	2.0%	-2.5	7.3
O=C(NCCc1c[nH]c2ccccc12)c1ccco1	50.9%	27.7%	1.9%	-5.9%	18.0*	26.2
CC(C)OCCCNc1ccc(N2C(=O)CCCC2=O)cc1[N+](=O)[O-]	-11.9%	26.7%	-8.0%	7.3%	-1.1	3.9
CCc1cc2c(nc1CC)CCN(CC/C(C)=N/O[C@@H](C)c1cc(-c3c(C)cc(C)cc3C)no1)C2	7.38µM*	?	1.9%[12.9 µM]	-72.1%	1.0	-13.7
COc1ccccc1NC(=O)Nc1cnccn1	?	-14.5%[5.75 µM]	1.8%	.	5.0	25.9
O=C(O)CCc1[nH]c2ccccc2c1Sc1ccccc1	1.2%	.	-2.7%	3.3%	-4.0	-4.5
Cn1cccc1Cc1nnc(SCC(=O)Nc2cccc(F)c2)n1CCc1ccccc1	-8.0%	?	3.4%	?	-1.6	7.6
Nc1c(S(N)(=O)=O)cc(S(N)(=O)=O)cc1S(N)(=O)=O	.	.	.	-5.6%	.	.
